The sample as a whole holds a higher share of hits than the screen did.
ER stress surv = protection against thapsigargin ER stress killing – CSM14.1 cells, ATP luminescence, primary screen | CSM14.1 thapsigargin ER stress survival | hit rate 0.33% among 48,000 | AID 1010, 2008 | relative survival (cellular ATP), % at 15 µg/mL (by protocol);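 active = survival measured by cellular ATP above 50% at 15 µg/ml in the first screen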;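 note: cell death triggered by about 15 µM thapsigargin; ATP read 24 h after thapsigargin was added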
A number is an active result; - = inactive.

SMILES | ER stress surv
O=C1NC(=O)N(c2ccc(Cl)cc2)C(=O)/C1=C\C=C\c1ccco1 | 54
O=C(c1ccc(-c2ccccc2)cc1)N1CCN(Cc2ccc(Cl)cc2)CC1 | 98.3
COc1ccc(C(=O)CC(=O)C(C)(C)C)cc1 | -
O=C(c1ccc([N+](=O)[O-])cc1)N1CCN(Cc2cccc3ccccc23)CC1 | 63.3
O=C(N/C(=C/c1cccs1)c1nc2ccccc2[nH]1)c1ccccc1 | -
COc1ccc(C2CC(=O)C3=C(C2)Nc2ccccc2NC3c2ccc(SC)cc2)cc1OC (stereo unspecified) | 112
O=C1NC(=O)N(c2ccc(Cl)cc2)C(=O)/C1=C\c1ccc(N2CCCC2)cc1 | -
Cc1ccc(OCC(=O)Nc2ccc(I)cc2Cl)cc1C | -
O=C1CCCC2=C1C(c1cccs1)Nc1ccc(C(=O)c3ccccc3)cc1N2 (stereo unspecified) | -
Cc1ccc(NC(=O)C(=O)NCc2ccccc2Cl)cc1 | -
O=C1c2ccccc2C(O)(c2ncc[nH]2)N1c1cccc(F)c1 (stereo unspecified) | -
O=C(COc1ccc2ccccc2c1)Nc1cccc(NC(=O)c2ccc(Cl)cc2Cl)c1 | 50.5
O=C1CC(c2ccccc2)CC2=C1C(c1ccc(OCc3ccccc3)cc1)Nc1ccccc1N2 (stereo unspecified) | -
CC(C)C(=O)NNC1=CC(=O)CC(C)(C)C1 | -
O=C(C(c1ccccc1)c1ccccc1)N1CCN(Cc2ccccc2[N+](=O)[O-])CC1 | 92
O=C(Nc1cccc(Br)c1)c1cccs1 | -
N#C/C(=C\c1ccc(-c2ccc(Cl)c(C(=O)O)c2)o1)C(=O)NCC1CCCO1 (stereo unspecified) | -
O=C1CC(c2ccccc2)CC2=C1C(c1c(F)cccc1Cl)Nc1ccccc1N2 (stereo unspecified) | 105.4
COC(=O)c1ccccc1NC(=O)CN(c1ccc(C)cc1)S(=O)(=O)c1ccc(SC)cc1 | -
CCOc1ccccc1NC(=O)c1c(NC(=O)C(C)(C)C)sc2c1CCCC2 | -
Cc1ccc(NC(=S)NCCOc2cccc3ccccc23)c(C)c1 | -
CCOc1ccc(C(=O)Nc2cc(Cl)cc(Cl)c2)cc1Cl | -
CCn1c2ccccc2c2cc(CN3CCN(C(=O)CC(C)C)CC3)ccc21 | 63.4
CC(=O)CC(=O)Nc1cc(Cl)ccc1C | 65
COc1ccc(C(NC(=O)c2ccccc2)c2ccc3cccnc3c2O)cc1 (stereo unspecified) | -
SMILES | ER stress surv
O=C1CC(c2ccccc2)CC2=C1C(c1cccc(Cl)c1Cl)Nc1ccccc1N2 (stereo unspecified) | -
O=C(NC(C(=O)O)C12CC3CC(CC(C3)C1)C2)c1ccc([N+](=O)[O-])cc1 (stereo unspecified) | -
COc1ccccc1CNC(=O)c1ccc(OC)c(OC)c1 | -
O=C(C1CC1c1ccccc1)N1CCN(C(c2ccccc2)c2ccccc2)CC1 (stereo unspecified) | 103.9
COC(=O)CCC(=O)Nc1ccc(C)cc1C | -
Cc1ccc(-n2c(C)cc(/C=N/NC(=O)c3ccncc3)c2C)cc1C | 67.1
CCOc1ccccc1N(CC(=O)Nc1ccc(C)c(C)c1)S(=O)(=O)c1ccccc1 | -
CCc1ccccc1NC(=O)C(=O)NC(C)c1ccccc1 (stereo unspecified) | -
CCC1CCc2c(sc(NC(=O)c3ccc(C(C)C)cc3)c2C(N)=O)C1 (stereo unspecified) | -
c1ccc(Oc2cccc(CN3CCN(Cc4ccccn4)CC3)c2)cc1 | -
COc1cc2c(C)[nH]c(=O)c(CC(=O)Nc3ccccc3)c2cc1OC | -
COc1ccc(/C=C2\SC(=O)N(CC(=O)Nc3ccccc3Cl)C2=O)cc1OC | -
CCCCOc1ccccc1C1Nc2ccccc2NC2=C1C(=O)CC(c1ccccc1)C2 (stereo unspecified) | 53
COc1ccc(CN2CCN(C(=O)c3cccc(F)c3)CC2)cc1OCc1ccccc1 | -
COc1ccc(Oc2coc3cc(OS(C)(=O)=O)ccc3c2=O)cc1 | -
O=C(Nc1ccc(Cl)c(Cl)c1)c1ccc([N+](=O)[O-])o1 | -
CCc1ccccc1NS(=O)(=O)c1cccs1 | -
CCOc1ccc(NC(=O)c2cc(-c3ccc(OC)cc3)nc3ccccc23)cc1 | -
CCOc1ccc(S(=O)(=O)n2cnc(C)c2)c2ccccc12 | -
N#CN=C1CCCN1C(=O)c1ccccc1 | -
CCOc1ccc(N2C(=O)C3C(C2=O)C2(C)c4ccccc4C3(C)c3ccccc32)cc1 (stereo unspecified) | -
COc1ccc(C(N)=O)cc1NC(=O)c1cccnc1 | -
CCOC(=O)C1=C(C)NC(=O)/C1=C\c1cccs1 | -
COc1ccc(C2CC(=O)C3=C(C2)Nc2ccccc2NC3c2ccc(OC(C)=O)c(OC)c2)cc1OC (stereo unspecified) | -
CCc1ccc(-n2c(C)cc(/C=N/NC(=O)c3ccncc3)c2C)cc1 | -
SMILES | ER stress surv
O=C1S/C(=C/c2ccccc2F)C(=O)N1CNc1ccc(I)cc1 | -
Cc1onc(-c2c(F)cccc2Cl)c1C(=O)N1CCOCC1 | -
O=C(CC1SC(=Nc2ccccc2)N(c2ccccc2)C1=O)Nc1ccc(F)cc1 (stereo unspecified) | -
CCn1ccnc1C(O)c1ccccc1 (stereo unspecified) | -
CCN(CC)c1ccc(Nc2nc(-c3c(C)nc4ccccn34)cs2)cc1 | -
COc1cccc(C2CN(c3ccccc3)N=C2c2cccs2)c1OC (stereo unspecified) | -
COc1cc(OC)c(OC)cc1CN1CCN(C(=O)c2ccc(-c3ccccc3)cc2)CC1 | -
O=[N+]([O-])c1ccc2nc3c([nH]c4ccccc43)c(Cl)c2c1 | -
CC(/C=C/c1ccc2c(c1)OCO2)=N\NC(=O)COc1ccccc1[N+](=O)[O-] | -
O=C1CC(N2CCN(C(c3ccccc3)c3ccccc3)CC2)C(=O)N1c1ccc(F)cc1 (stereo unspecified) | -
O=C(COc1ccccc1[N+](=O)[O-])Nc1cccc(-c2nc3ccccc3o2)c1 | -
Cc1cc(OCC(=O)Nc2ccc(I)cc2Cl)ccc1Cl | -
N#Cc1c(NC(=O)c2ccc(S(=O)(=O)c3ccccc3)cc2)sc2c1CCCC2 | -
CCOc1ccc(C2Nc3ccccc3NC3=C2C(=O)CC(c2ccc(OC)cc2)C3)cc1 (stereo unspecified) | -
CCCCCCC(=O)Nc1nnc(CC(C)C)s1 | -
COc1ccc(C2CC(=O)C3=C(C2)Nc2ccccc2NC3c2ccc(F)cc2)cc1OC (stereo unspecified) | -
CCCOC(=O)C1=C(C)NC2=C(C(=O)CC(c3ccccc3)C2)C1c1ccccc1Br (stereo unspecified) | -
CC1(C)Cc2ccccc2-c2nnc(-c3cccc(N)c3)n21 | -
CCN1C(=O)c2cccc3c(NC(=O)c4ccc(Oc5ccccc5)cc4)ccc1c23 | -
Cc1cc(-c2nnc(-c3ccc4c(c3)OCO4)o2)ccc1[N+](=O)[O-] | -
O=C1CC(c2ccccc2)CC2=C1C(c1ccco1)Nc1ccccc1N2 (stereo unspecified) | -
Cc1ccccc1C(=O)NNC(=O)C(C)C | -
COc1ccc(N2C(=O)CC(N3CCN(C(c4ccccc4)c4ccc(Cl)cc4)CC3)C2=O)cc1 (stereo unspecified) | 110
COc1cccc(N2C(=O)CC(N3CCN(C(c4ccccc4)c4ccccc4)CC3)C2=O)c1 (stereo unspecified) | -
O=C(Nc1cccc(S(=O)(=O)c2cccc(NC(=O)c3cccs3)c2)c1)c1cccs1 | 113
Cc1cc(N2C(=O)NC(=O)/C(=C\C=C\c3ccco3)C2=O)ccc1Br | -
COc1ccc(-c2cc(C(F)(F)F)n3nc(C(=O)NCCCn4ccnc4)c(Cl)c3n2)cc1 | -
CCn1c2ccccc2c2cc(CN3CCN(C(=O)c4cccs4)CC3)ccc21 | 133.3

Bioassay records as filed in PubChem BioAssay.
